Laboratory results taken from PubChem BioAssay AID686949 (The Scripps Research Institute Molecular Screening Center, 2013).
The whole screen tested about 3,200 compounds, of which about 2,200 (69%) were called active.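 Rule for the calls: active = activation, as change over the incubation, above the mean of all tested compounds plus 3 SD (cut at about 13% in these data); inactive = the rest.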 So high a share suggests a set chosen from earlier hits. These entries were drawn from the full list.

target: Kallikrein-7 (Homo sapiens) (UniProt P49862); assay: proKLK7 zymogen activators, confirmation, biochemical, fluorescence intensity, triplicate (AID 686949); details: purified proKLK7, EDANS-DABCYL substrate fluorescence; at 7 µM; stronger effect = higher value; scaled: vehicle 0, mature enzyme 100
Sequence (P49862 whole entry, looked up): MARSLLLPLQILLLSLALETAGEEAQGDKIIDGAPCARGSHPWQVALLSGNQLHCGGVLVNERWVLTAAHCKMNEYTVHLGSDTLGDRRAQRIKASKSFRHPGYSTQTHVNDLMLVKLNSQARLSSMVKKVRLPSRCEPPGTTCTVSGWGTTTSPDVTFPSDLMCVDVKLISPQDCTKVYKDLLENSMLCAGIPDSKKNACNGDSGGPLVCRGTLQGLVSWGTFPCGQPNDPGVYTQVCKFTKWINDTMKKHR

Compound | activation
COc1ccc2oc(=O)c(C(=O)N3CCCC3)cc2c1 | 23.8% (active)
CCc1ccc(-c2cc(C(=O)NCc3ccco3)c3ccccc3n2)s1 | 75.3% (active)
FC(F)(F)Oc1ccc(-c2cn3cccnc3n2)cc1 | 36.4% (active)
COCC(=O)Nc1nnc(COc2ccccc2)s1 | -0.07% (inactive)
Cc1c(C)c2c(OCC(=O)NCCCO)cc3c(c2oc1=O)CCC(C)(C)O3 | 44.6% (active)
O=C(O)c1ccc2c3c(cccc13)C(=O)N(OS(=O)(=O)c1ccccc1)C2=O | 181% (active)
CCOC(=O)C1=C(O)/C(=C/c2ccc(OCC(=O)Nc3ccc(C)cc3)cc2)N=C1C | 2.24% (inactive)
CCN1CCN(C(=O)c2cc3cc4ccc(OC)cc4nc3s2)CC1 | -15.9% (inactive)
CCCCCC(=O)Nc1ccc(-c2cn3cccnc3n2)cc1 | 24.5% (active)
COc1ccc(-c2cn3cccnc3n2)cc1 | 68.6% (active)
CNC(=O)COC(=O)c1cc(-c2ccc(OC)cc2)nc2ccccc12 | 88.7% (active)
CN(C)CCN1CCN(c2cc(-c3cccc(Cl)c3)nc3ccnn23)CC1 | 0.23% (inactive)
COc1ccc(CNC(=O)COC(=O)C2=Cc3ccccc3OC2)cc1 | 9.73% (inactive)
Cc1nn(-c2ccccc2)c(C)c1NC(=O)COC(=O)c1cc(Cl)ccc1O | 24.2% (active)
Cc1cc(S(=O)(=O)c2cc3ccc(O)c(C)c3oc2=O)ccc1F | 59.1% (active)
CC(C)Cc1nc(Nc2ccc(S(=O)(=O)N3CCCC3)cc2)c2nnn(Cc3ccccc3)c2n1 | 43.6% (active)
O=C(O)c1cccnc1Sc1ncnc2sc3c(c12)CCC3 | 17.9% (active)
COC(=O)c1ccc(C2C3=C(Nc4nnnn42)c2ccccc2OC3)cc1 (stereo not drawn) | 5.83% (inactive)
Cc1cc(C)c(C#N)c(SCC(=O)NN2CC(=O)N(c3ccccc3F)CC2=O)n1 | 52.8% (active)
CNc1cncc(-c2cccc(C(=O)N3CCOCC3)c2)n1 | 38.8% (active)
Cc1ccc(C2Nc3ccccc3C(=O)N2CCN2CCNC2=O)cc1 (stereo not drawn) | 16.7% (active)
Cc1ccsc1-c1cc(C(=O)O)c2c(ccc3ccccc32)n1 | 19.8% (active)
COC(=O)c1cc(N2CCNCC2)nc2ccccc12 | 17.1% (active)
COCCN(CCOC)c1nc(N)c2c(N)nc3c(c2c1C#N)CC(=O)N3Cc1ccc(Cl)cc1 | -29.9% (inactive)
CCN1CCN(C(=O)Cn2nc(C)n3c(cc4c(OC)cccc43)c2=O)CC1 | 21% (active)

Compound | activation
CCCN(CC(=O)NC(=O)NC1CCCCC1)CC(=O)Nc1cc(Cl)ccc1Cl | 1.91% (inactive)
CC(=O)NN1C(=O)c2ccccc2NC1c1ccccc1 (stereo not drawn) | 33.8% (active)
O=C(/C=C/c1ccc2c(c1)OCCO2)c1ccc(O)cc1 | 3.2% (inactive)
Cc1coc2c1c(C)cc1oc(=O)c(CC(=O)NCC(=O)N[C@H](C(=O)O)C(C)C)c(C)c12 | 38.2% (active)
CCN(CC(=O)Nc1c(F)cccc1F)C(=O)c1ccc(-c2ccc(C(C)=O)cc2)o1 | -16.9% (inactive)
Nc1ccc2nn(-c3ccc(Cl)cc3)nc2c1 | 65.8% (active)
Cn1cccc1/C=N/NC(=O)CNc1cccc2ccccc12 | 2.27% (inactive)
COc1cc2c(cc1OC)C(C(C)C)=NC(C)(C)C2 | 63.8% (active)
Clc1ccc(-c2cccc3nccn23)cc1 | 8.31% (inactive)
COCC(C)OC(=O)c1c(N)n(CCCN2CCOCC2)c2nc3ccccc3nc12 (stereo not drawn) | 20% (active)
NC(N)=Nc1nc(-c2ccccc2)c2cc(Cl)ccc2n1 | -1.67% (inactive)
COc1ccc(C2=CC(c3cccc(OC)c3)n3nnnc3N2)cc1 (stereo not drawn) | -12.2% (inactive)
C[C@@H]1C(c2ccc(F)cc2)=NN(c2ccc(Br)cc2)[C@H]1C(=O)N1CCOC1=O | 27.9% (active)
CC1(C)CC(=O)c2cc(OCC(=O)NCC3CCCO3)ccc2O1 (stereo not drawn) | 48.1% (active)
CN(C(=O)COc1ccccc1)c1nnc(-c2ccncc2)s1 | 111% (active)
C=CCn1c(N)c(S(=O)(=O)c2cccs2)c2nc3ccccc3nc21 | 8.74% (inactive)
COc1cc(/C=N\NC(=O)c2nonc2N)c(OC)cc1Br | 75.4% (active)
CCN1CCc2c(C#N)c(NCc3ccccc3)nc(NCCO)c2C1 | 31.4% (active)
Cc1cccn2c(=O)c3cc(C(=O)NCCN4CCOCC4)c(=N)n(Cc4cccnc4)c3nc12 | 17.1% (active)
CCOC(OCC)c1ccc(/C=C\c2nccc(N)n2)cc1 | -9.52% (inactive)
COc1cccc2sc3cc(NCC[C@@H]4CCCN4C)ccc3c(=O)c12 | 46.9% (active)
CN(C)C(=O)c1coc2nc3ccccc3nc12 | 104% (active)
COc1ccc2nc(Nc3nc4cc5c(cc4s3)OCCO5)sc2c1 | -12.6% (inactive)
Cc1cc(N2CCOCC2)nc2ccc(NC(=S)N3CCN(Cc4ccccc4)CC3)cc12 | 9.27% (inactive)
CC(OC(=O)c1ccccc1NCCO)C(=O)Nc1ccnn1C(C)C (stereo not drawn) | 26.1% (active)

Compound | activation
CCC(c1nnnn1Cc1ccco1)N(CCc1ccccc1)Cc1cc2ccc(OC)cc2[nH]c1=O (stereo not drawn) | -0.98% (inactive)
CCn1c(=N)c(C(=O)NCCCOC)cc2c(=O)n3cccc(C)c3nc21 | 72.2% (active)
COc1ccc2nc(-c3ccccn3)ccc2c1 | 3.28% (inactive)
COC(=O)C1=NN(c2ccccc2)C2C(=O)N(c3ccccc3OC)C(=O)C12 (stereo not drawn) | 21.2% (active)
CCOC(=O)NN1C(=O)c2ccccc2NC1c1cccc(O)c1 (stereo not drawn) | 19.6% (active)
CC1CCCN(C(=O)c2cc(-c3ccco3)nc3ccccc23)C1 (stereo not drawn) | 36.6% (active)
COc1c(N2CCN(C(=S)Nc3ccccc3F)C(C)C2)c(F)cc2c(=O)c(C(=O)O)cn(C3CC3)c12 (stereo not drawn) | 18.5% (active)
COCc1cc(=O)oc2cc(NS(=O)(=O)c3ccc(C)cc3)ccc12 | 72.3% (active)
C/C(=C\c1ccccc1)C1NC(=O)c2c(sc3c2CCCC3)N1 (stereo not drawn) | 22.4% (active)
CCCn1c(=NC(C)=O)c(C(=O)OCC)cc2c(=O)n3ccccc3nc21 | 33.5% (active)
COC(=O)Cc1nc2c(N)nc(N)nc2[nH]c1=O | 18.7% (active)
CCN(CC)CCCC(C)n1c2nc(=O)[nH]c(=O)c-2nc2cc(Cl)ccc21 (stereo not drawn) | 75.6% (active)
CC(C)=NN1C(=O)c2ccccc2NC1(C)C | 25% (active)
COc1cc(/C=C/C(=O)Nc2ccc(OC)c(S(=O)(=O)N3CCOCC3)c2)ccc1OCC#N | 96.2% (active)
Cc1cccc(C)c1NC(=O)C(c1ccccc1)N1CC(=O)Nc2ccccc21 (stereo not drawn) | 40.3% (active)
O=C(Oc1c(-c2ccco2)oc2ccccc2c1=O)c1cccnc1 | 22.3% (active)
CCC1=C(C(=O)OC)C(c2cc(OC)ccc2OC)C(C#N)=C(N)O1 (stereo not drawn) | 32.8% (active)
CC(C)(C)Nc1c(-c2cccs2)nc2ccccn12 | -59.6% (inactive)
N#Cc1nc(-c2cccc3ccccc23)oc1N | 70.2% (active)
CCOc1ccc(N2C(=O)CC(N(O)c3ccccc3)C2=O)cc1 (stereo not drawn) | 166% (active)
O=c1oc2cc(O)ccc2cc1-c1ccc(F)cc1 | 76% (active)
O=c1oc2c(CN3CCCCC3)c(O)ccc2c2c1CCCCC2 | 74.6% (active)
CCNC(=S)Nc1ccc2c(c1)c(=O)n(C)n2Cc1ccc(Cl)cc1 | -4.46% (inactive)
CC(=O)N1CCN(C(=O)c2cc(-c3ccc(C)o3)nc3ccccc23)CC1 | 62.7% (active)
CC(C)(C)OC(=O)c1c(N)n(CCCN2CCCC2=O)c2nc3ccccc3nc12 | 69.5% (active)

Compound | activation
Cc1cc2c(nc1C)CCCN2C | 0.32% (inactive)
CC1(C)Oc2ccc3ccc(=O)oc3c2/C(=N/O)C1=O | 89.9% (active)
COc1ccc2c(c1)CCc1cn3ncc(C#N)c3nc1-2 | -106% (inactive)
Cc1cccn2c(=O)c3cc(C#N)c(=NC(=O)c4cccnc4)n(CC4CCCO4)c3nc12 (stereo not drawn) | -75.3% (inactive)
CN(C)Cc1c(O)ccc2c(=O)c(-c3ccccc3Cl)coc12 | 70.2% (active)
COc1cc(C(=O)N2C(=O)c3cccc(N)c3C2=O)cc(OC)c1OC | 127% (active)
CN(C)CCCn1c(N)c(C#N)c2nc(C#N)c(C#N)nc21 | 38% (active)
CCOC(=O)c1[nH]c2ccc(OC)cc2c1NC(=O)CCN1CCN(Cc2ccccc2)CC1 | 1.17% (inactive)
O=C1NC(c2cccc(Cl)c2)Nc2ccccc21 (stereo not drawn) | 20.5% (active)
Cc1cc(C)c2c(n1)nn1c(-n3ccnc3)cc(C)nc21 | 50.2% (active)
CC1CC(C)CN(S(=O)(=O)c2cccc(C(=O)N3C(=O)c4cccc(N)c4C3=O)c2)C1 (stereo not drawn) | 240% (active)
CN(CCc1ccccn1)S(=O)(=O)c1ccc2c3c(cccc13)C(=O)N2 | 68.2% (active)
COC(=O)c1c(C)c(C)nc(N)c1C#N | 71.3% (active)
COC(=O)c1cnn2c(C(F)(F)F)cc(-c3ccco3)nc12 | 38.9% (active)
Oc1ccc2ccc3cccc[n+]3c2c1 | 34.6% (active)
COc1nc(N=C(N)N)nc2c(C)cccc12 | 23.8% (active)
CCOc1ccccc1C1C(C(=O)OC)=CN(C)C=C1C(=O)OC | -23.5% (inactive)
CC(=O)Nc1ccc(S(=O)(=O)NCC(=O)OCc2cc(=O)oc3ccc4ccccc4c23)cc1 | 218% (active)
Cc1oc2nc(SCC(=O)Nc3ccc(S(N)(=O)=O)cc3)nc(NC(=O)c3ccccc3)c2c1C | 5.56% (inactive)
O=C(NCCN1CCOCC1)c1cc(-c2cccs2)nc2ccccc12 | 24.8% (active)
CC1(C)CN(c2ccc(-c3ccnc4ncnn34)cc2)C1=O | 68.6% (active)
Cc1cc(=O)oc2c3c(cc(OCC(=O)NCCC(=O)N[C@@H](C)C(=O)O)c12)OC(C)(C)CC3 | 58.2% (active)
Cc1cc(C)c2nc3nc(C)cc(C)c3c(N)c2c1 | 69% (active)
